The source of these data is ChEMBL document CHEMBL4513216, “Probing the Open Global Health Chemical Diversity Library for Multistage-Active Starting Points for Next-Generation Antimalarials” (ACS Infect Dis, 2020).

The whole screen tested about 68,000 compounds, of which about 2,700 (4%) showed an effect of 50% or more. Only a selection was taken, and strong results are over-represented in it overall.

This assay deals with Plasmodium berghei. As to the kind of experiment: Screen against P. berghei liver stage (PbLuc), transformed with Luciferase, at 2uM. Conditions: tested at 2 uM. Format: functional, HepG2.
In the case of `CCOc1nnc(CN2CCN(CCOC)C(CC)C2)s1` (stereo not drawn), the INHIBITION came to -8.54%.
In the case of `COc1ccc(CN2CCc3ncnc(OC(C)C)c3CC2)cc1`, the INHIBITION turned out to be 10.69%.
For the molecule `CC(C)=CCN1C[C@@H]2CC[C@H]1CN(S(=O)(=O)c1cccnc1)C2`, the INHIBITION is recorded as 54.75%.
Regarding `CC(C)(C)NC[C@@H]1CCC[C@@H]2CN(Cc3csnn3)C[C@@H]21`, the INHIBITION is -21.74%.
The same measure for `Cc1[nH]ccc1C(=O)N1CCC2(CC1)c1nc[nH]c1CCN2S(C)(=O)=O`: 0.31%.
For the molecule `Fc1ccc(N2CCOC3(COCCN(c4ncccn4)C3)C2)cc1` (stereo not drawn), the INHIBITION is 26.31%.
As to `Cc1nn(C)c(C)c1CN(C)C(C(=O)O)c1ccc(F)cc1F` (stereo not drawn), the INHIBITION came to 13.99%.
In the case of `Cc1cc(CNCc2c(C(C)C)nn(C)c2N2CCOCC2)no1` it was 22.16%; in that of `CCCOc1cc(CNC(=O)Nc2ccc(C)cc2)ccn1`, 5.88%.
With `O=C(NCC1CC1)C1CN(Cc2ccncc2)Cc2ccnn2C1` (stereo not drawn), the INHIBITION was 7.55%.
As for `Cn1ccnc(Sc2ccccc2)c1=O`, the INHIBITION is reported as 50.53%.
Take `Cc1cccc(N2CC[C@@H]3CN(Cc4csc(C)n4)CCO[C@@H]3C2)n1`: the INHIBITION worked out at 25.87%.
For the molecule `CCCc1nc(C(C)(C)NC(=O)C2CC(=O)N(CC3CC3)C2)no1` (stereo not drawn), the INHIBITION was 71.48%.
The same measure for `CS(=O)(=O)c1cncnc1C1CCCN(C(=O)Nc2ccc(F)cc2)C1` (stereo not drawn): -0.7%; for `CN(C)C1CCN(C(=O)NCc2ccc(Cn3cncn3)cc2)CC1`: -8.87%.
For the molecule `Cc1cc(NC(=O)C(C)Nc2cccc(COCc3ccco3)c2)no1` (stereo not drawn), the INHIBITION is recorded as 21.57%.
`CC(C)OCc1ncn2c1CN(Cc1cccs1)CCC2`: the INHIBITION is recorded as 16.22%.
`COc1cc(COCC2CCN(Cc3cccnc3)CC2)cc(OC)c1`: the INHIBITION came to 20.76%.
Regarding `CC(C)C1CN(C(=O)c2cc(=O)[nH]c(=O)[nH]2)CCCN1CC1CC1` (stereo not drawn), the INHIBITION is -15.77%.
For the molecule `O=C(COc1cccc(Cl)c1)N1CCOCC1c1ncon1` (stereo not drawn), the INHIBITION is -6.71%.
On to `COc1cccc(OCC(=O)NS(=O)(=O)c2ccc(Br)s2)c1`, for which the INHIBITION is reported as -4.22%.
As to `CCOC(=O)c1n[nH]cc1CN1CCCC(N(C)Cc2ccccc2)C1` (stereo not drawn), the INHIBITION was 52.3%.
In the case of `CSC1(CNC(=O)NCc2sccc2C)CCOCC1`, the INHIBITION worked out at 13.58%.
The same measure for `Cn1ccc(CN2CCCC23CCN(Cc2cccc(F)c2)CC3)n1`: 1.81%.
In the case of `CCCNC(c1cccnc1)c1ccc(F)cc1F` (stereo not drawn) it was -3.32%.
The same measure for `Cc1nn(C)cc1C(=O)N1CCCn2nc(CN3CC[C@H](F)C3)cc2C1`: -11.76%; for `CN(Cc1nccn1CC(F)(F)F)C(=O)c1ccc(F)cc1F`: 73.96%.
Take `Cn1ccnc1-c1ccc(NCc2cn3c(n2)SCC3)nn1`: the INHIBITION was determined as -75.92%.
The same measure for `c1cc(CNCc2ccc3c(c2)CCO3)cc(N2CCOCC2)n1`: 57.82%.
Regarding `Cc1noc(CCNS(=O)(=O)N2CCCC2c2ccc(C)o2)n1` (stereo not drawn), the INHIBITION came to 20.34%.
The same measure for `CCNC(=O)[C@@H]1C[C@H](NC(=O)c2cncnc2C)CN1Cc1ccsc1`: 12.78%.
For `CCN(CCN(C)C)c1nc(CCN)nc2sc(C)c(C)c12`, the INHIBITION is listed as -6.77%.
Consider `Cc1ccc(CN2CC[C@H](c3nc4cccc(C(N)=O)c4[nH]3)C2)cc1`, for which the INHIBITION worked out at 23.26%.
Take `CC(=O)Nc1cccc(C(=O)Nc2cnc3n2CCCC3)c1`: the INHIBITION was 19.61%.
`NCC1CCC(C(NC(=O)c2ccccn2)c2ccccn2)CC1` (stereo not drawn): the INHIBITION is given as 8.1%.
In the case of `CCOc1cc(C(=O)NS(=O)(=O)c2cccc(C#N)c2)ccc1OC` it was 64.16%; in that of `Cc1nc(C)n(CC2CCCN(c3ccc(C#N)cn3)C2)n1` (stereo not drawn), 13.24%; in that of `O=C1Nc2ccccc2CNC12CCN(CC1CCCC1)CC2`, -7.08%.
In the case of `CN(Cc1cncs1)C1CCN(C(=O)OC(C)(C)C)CC1`, the INHIBITION is 12.83%.
Turning to `COCc1nc(C2CC2)nn1-c1cccc(F)c1`, the INHIBITION is -1.57%.
`O=C(Nc1ccccc1)c1ccc2c(c1)C1(CCCCC1)CN2`: the INHIBITION came out at -9.98%.
In the case of `CC(=O)Nc1cc(C(=O)N2CCOCC2c2ccc(C)o2)ccc1F` (stereo not drawn) it was 44.99%; in that of `Cc1ncsc1CN1C[C@@H]2CCCO[C@@H]2[C@H](N(C)C(C)C)C1`, -10.13%.
In the case of `CC(=O)N1CCCN(CCn2nc3ccccn3c2=O)CC1` it was 52.66%.
Consider `O=C(Cc1csc(-c2ccco2)n1)N1CCN(c2nccs2)CC1`, for which the INHIBITION was 4.89%.
With `Cn1nc(Cn2cccc2)c2c1CN(Cc1ccsc1)C2`, the INHIBITION was found to be -6.88%.
For `NCCc1cccc(CN2CCN(c3cccc(Cl)c3)C(=O)C2)c1`, the INHIBITION was 31.35%.
In the case of `COc1ccc2c(c1)OCC(CNC(=O)c1ccncc1)C2` (stereo not drawn), the INHIBITION amounted to 31.38%.
